# High-throughput results as filed in PubChem BioAssay.
# An excerpt weighted towards active compounds, which were near 2.4% of everything screened.
# PINK1 expr mod: A Quantitative High throughput Screen to Identify Chemical Modulators of PINK1 Expression | Potency, µM (titrated, usually from 76.6 µM), inactives show at the top dose activation (PINK1 increase), most hits filed as activators | actives 0.2% (n = 410,000) | PINK1 immunofluorescence, high-content cytometry, 24 h; active = well fitted activation curve with a large enough effect; inconclusive = small, poorly fitted or top-dose-only effect; cell line not stated here; note: % of control where 0% means no effect; nearly all actives have a fitted effect of over 65% in size
#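 Cells are seeded, rested 12 hours, then given compound at five concentrations or DMSO for 24 hours. After fixation, blocking and antibody staining, PINK1 amount and mitochondrial localization are scored; CCCP serves as control.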
# Nrf2 ARE act: qHTS of Nrf2 Activators. actives 0.31% (n = 410,000). AREc32 ARE-luciferase reporter (MCF7-derived line), luminescence, 24 h. AID 624171, 2012. Potency, µM (series often up to 46.1 µM), for inactives: at the highest dose activation, actives largely listed as activators; note: % of control where 0% means no effect; nearly all actives have a fitted effect of over 65% in size
#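 Nrf2 activation is followed as ARE-luciferase induction in the AREc32 line after one day of compound treatment; luminescence is read with Steady-Glo.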
# Nrf2 inh: Nrf2 qHTS screen for inhibitors; actives 2.1% (n = 360,000); Potency, µM (top dose mostly 46 µM), inactives show at the highest dose activity change, negative = inhibition, usual class: inhibitors; A549 ARE-Fluc reporter, luciferase luminescence, 18-24 h; AID 504444, 2011; note: % is set by controls: 0 for no effect and ±100 for the full control effect; nearly all actives have a fitted effect of over 60% in size
#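 A549 ARE_Fluc cells (5000/well, 5% FBS OPTI-MEM) pre-incubated 2 h, then treated with compounds 18-24 h at 37C/5% CO2 in concentration-response. CellTiter-Fluor viability read first; BugLite luciferase luminescence after 15 min at room temperature gives Nrf2 activity.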
# Epigenetic reg: Quantitative High-Throughput Screen for Regulators of Epigenetic Control. Potency, µM (titrated, usually from 53.9 µM), inactives show at the highest dose GFP activation, most hits filed as activators. AID 1865, 2009. murine LDR cells, GFP reporter derepression, 30 h. actives 0.2% (n = 280,000); note: % of control where 0% means no effect; nearly all actives have a fitted effect of over 60% in size
#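 Readout is the number of GFP-expressing murine LDR cells, counted by cytometry following washing. Cells were treated with compound for 30 h at 37 C; the stably integrated CMV-GFP locus is normally silent.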
# A549 tox: Nrf2 qHTS screen for inhibitors: counterscreen for cytotoxicity. A549 ARE-Fluc cells, CellTiter-Fluor viability, 18-24 h. Potency, µM (titrated, usually from 46 µM), for the others: at the top dose activity change, negative = cytotoxicity, usual class: inhibitors. actives 0.16% (n = 390,000). AID 504648, 2011; note: % is set by controls: 0 for no effect and ±100 for the full control effect
#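 A549 ARE-Fluc cells in 5% FBS OPTI-MEM, 5000 cells/well, rested 2 h then exposed to compounds in concentration-response for 18-24 h at 37 °C. Viability by CellTiter-Fluor fluorescence (Ex 405/Em 525) after 30 min; luciferase luminescence (BugLite, 15 min, RT) read afterwards.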
# Active calls of the source: *; ? = inconclusive; / = not tested or not shown; [ ] = dose if it differs, or a comment. Unless noted, calls come from the whole dose curve; as a rule, active = well fitted curve in the direction sought with a large enough effect; inconclusive = small, poorly fitted or top-dose-only effect, or another doubt; inactive = no such curve, though single readings can be large; an effect the other way counts as inactive or inconclusive. Potency is the fitted concentration of half-maximal effect.
SMILES,PINK1 expr mod,Nrf2 ARE act,Nrf2 inh,Epigenetic reg,A549 tox
Cc1ccccc1C(=O)Nc1ccc2nc(Nc3cccc(C(F)(F)F)c3)cc(C)c2c1,1%,0%,18µM*,-1%,?
CCc1ccc2oc(-c3ccc(NC(=O)c4cccc(Cl)c4Cl)cc3)nc2c1,12%,0%,8.2µM*,3%,-1%
O=C(COCc1cc(-c2cccs2)on1)Nc1cc(Cl)ccc1O,-1%,3.5µM*,-11%,0%,0%
CCN(CC)CCNC(=O)c1cc(-c2cccnc2)nc2ccc(S(=O)(=O)N3CCC(C)CC3)cc12,2%,-1%,?,/,23µM*
CCN1CCN(c2ccc(S(=O)(=O)N3CCOCC3)cc2NC(=O)c2ccc(OCC(C)C)cc2)CC1,0%,0%,9.2µM*,/,-23%
O=C(CCl)Nc1cc(SCC(O)CO)cc([N+](=O)[O-])c1 (stereo unspecified),-2%,-2%[9.22 µM],4.6µM*,-6%,6.5µM*
O=C(CC1C[C@H](C(=O)N2CCCCC2)[C@@]2(CCc3ccccc3)c3[nH]c4ccccc4c3CCN2C1=O)NCc1ccco1 (stereo partly specified),4%,0%,?,/,-23%
CCOc1ccc(NC(=O)c2ccc(CN3CCc4ccccc4C3)cc2)cc1,7%,0%[9.22 µM],?,/,-3%
CC1=C(C(N)=O)C(c2cccs2)n2nc(-c3cccc(C)c3)nc2N1 (stereo unspecified),0%,0%,-1%,-1%,-10%
N#CC1=C(N)Oc2c(ccc3ccccc23)C1c1cccs1 (stereo unspecified),1%,2.8µM*,?,6%,?
Cc1ccc(NC(=S)NCc2ccccn2)cc1,1%,6%,?,-1%,9%
COc1ccc(C(=O)c2cc([N+](=O)[O-])ccc2N2CCN(C)CC2)cc1,1%,0%,10%,-1%,15µM*
COCCn1c(=O)c(-c2ccc(OC)cc2)nc2cnc(N3CCOCC3)nc21,1%,/,/,/,/
COc1cc(/C=C2\CC(C(C)(C)C)C/C(=C\c3cc(OC)c(OC)c(OC)c3)C2=O)cc(OC)c1OC (stereo unspecified),0%,?,5.8µM*,/,8.2µM*
CCOC(=O)C1=C(C)C(c2cccc(Oc3ccccc3)c2)NC(=S)N1 (stereo unspecified),2%,5%,?,1%,3%
Cc1nc(-c2ccc(S(=O)(=O)N3CCN(CCc4ccccc4)CC3)s2)cs1,5%,0%,23µM*,1%,-7%
COc1ccccc1NC(=O)CSc1ccc(-c2sc(C)nc2C)nn1,-1%,6%,/,0%,0%
CC(=O)Nc1ccccc1-c1nc(CNC(=O)c2ccc(-n3cccn3)cc2)c(C)o1,1%,/,/,/,/
CCN(CC)c1ccc(/C=C(\C#N)c2ccccn2)cc1,2%,-1%,?,18µM*,?
COC(=O)c1ccc(NS(=O)(=O)c2ccc3c(c2)n(C)c(=O)n3C)cc1,3%,2%,-25%,/,-1%
O=C(CCCN1C(=O)/C(=C/c2cccs2)SC1=S)NNC(=O)c1ccncc1,20%,5%,?,-2%,?
COCCn1c(-c2cccs2)nc2nc3ccccc3nc21,0%,12%,19%,-4%,1%
O=C(c1cc(-c2ccccc2O)on1)N1CCc2ccccc2C1,5%,5%,17%,1%,-5%
Cc1ccc(SCc2nc(-c3ccc(C(=O)NCc4ccccc4Cl)cc3)oc2C)cc1,3%,-1%,15µM*,0%,3%
COc1ccccc1-c1ccnc(-n2ncc(C(=O)N[C@H]3CCCCNC3=O)c2C2CC2)n1,10%,/,/,/,/
O=S(=O)(c1ccc(F)cc1)N1CCN(CCc2ccccc2)CC1,-1%,0%,?,/,-1%
CCOC(=O)c1cc(C)n(CC2CCC(C(=O)Nc3cccc(C)c3)CC2)c1C (stereo unspecified),1%,0%,-23%,0%,-7%
C/C(CCN1CCCc2nc(C)c(C)cc21)=N\O[C@@H](C)c1cn([C@@H]2COC[C@@H]2O)nn1,/,/,/,1%[10.1 µM],/
